Assay [1] concerns the target Acetylcholinesterase (Homo sapiens) (UniProt P22303). The assay can be described thus: Acetylcholinesterase (AChE) small molecule antagonists: colormetric cell-based qHTS assay (AID 1347395). Further: nearly all actives have a fitted effect of over 30% in size. Further: potency means the concentration at half of the fitted maximal effect. A digest of the protocol: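 SH-SY5Y cells; cpd 30 min 37 C; + DTNB/acetylthiocholine, 90 min 37 C; colorimetric thiocholine read; qHTS.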
For assay [2] the target is unchanged. The assay is described as follows: Acetylcholinesterase (AChE) small molecule antagonists: enzyme-based qHTS assay (AID 1347397). Further: nearly all actives have a fitted effect of over 55% in size. Further: potency means the concentration at half of the fitted maximal effect. The note with it: Potency: AChE enzyme activity inhibition; outcome: AChE enzyme activity inhibition. In a few lines: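 Colorimetric DTNB readout of acetylthiocholine hydrolysis, 10 min at room temperature, after 30 min room-temperature exposure of 50 mU/mL recombinant human enzyme to compound; DMSO vehicle control.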
For orientation: In qHTS, concentration-response curves come from the screen itself.

For assay [3] the target is unchanged. The assay can be described thus: Acetylcholinesterase (AChE) small molecule antagonists: fluorescence cell-based qHTS assay (AID 1347398). Further: nearly all actives have a fitted effect of over 50% in size. Further: potency means the concentration at half of the fitted maximal effect. The note with it: Potency: AChE activity; outcome: AChE activity. In a few lines:
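Cellular AChE activity read as thiocholine from acetylthiocholine hydrolysis, detected by Thiolite Green fluorescence at 490/520 nm after 40 min at room temperature. Compounds were pre-incubated 30 min at 37 C on adherent SH-SY5Y cells.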

For assay [4] the target is unchanged. The assay is described as follows: Acetylcholinesterase (AChE) small molecule antagonists: enzyme-based qHTS assay with human liver microsomes (AID 1347399). Further: nearly all actives have a fitted effect of over 60% in size. The note with it: Potency: qHTS inhibition; outcome: qHTS inhibition. A digest of the protocol: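 Recombinant human AChE (50 mU/mL in the enzyme mix) and human liver microsomes (0.25 mg/mL final) were preincubated with compound and NADPH (0.25 mg/mL final) for 30 min at 37 C. Acetylthiocholine/DTNB was then added; thiocholine was read colorimetrically after 10 min at room temperature.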

SMILES strings stand for the structures. Results filed as inconclusive are left out. Some structures have more than one record in an assay (separate samples or runs), and their calls can disagree. Active and inactive are the calls of the source. The call rests on the fitted dose curve.

Sequence of Acetylcholinesterase (Homo sapiens) (P22303 whole entry, looked up): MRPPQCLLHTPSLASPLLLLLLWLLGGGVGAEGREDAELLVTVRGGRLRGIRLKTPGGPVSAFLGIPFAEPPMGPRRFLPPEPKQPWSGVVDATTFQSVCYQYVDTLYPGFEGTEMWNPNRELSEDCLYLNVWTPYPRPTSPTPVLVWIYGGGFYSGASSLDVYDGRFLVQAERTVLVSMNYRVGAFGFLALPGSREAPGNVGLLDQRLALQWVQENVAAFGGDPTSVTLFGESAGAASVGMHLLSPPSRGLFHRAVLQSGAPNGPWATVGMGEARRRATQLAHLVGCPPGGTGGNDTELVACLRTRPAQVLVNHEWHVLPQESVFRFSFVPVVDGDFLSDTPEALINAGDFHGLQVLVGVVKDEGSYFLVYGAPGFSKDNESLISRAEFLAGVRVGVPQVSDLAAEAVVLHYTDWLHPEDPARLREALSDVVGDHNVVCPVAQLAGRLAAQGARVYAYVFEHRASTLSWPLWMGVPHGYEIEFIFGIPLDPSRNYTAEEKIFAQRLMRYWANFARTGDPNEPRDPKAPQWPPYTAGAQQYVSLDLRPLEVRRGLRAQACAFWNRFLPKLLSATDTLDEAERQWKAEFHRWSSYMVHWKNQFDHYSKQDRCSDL

On to `N=c1ccn2c(n1)O[C@H]1[C@H](O)[C@@H](CO)O[C@H]12`, for which the Potency result in assay [1], in assay [2], in assay [3] and in assay [4] was “inactive” in each case.
As for `CCCCN(CCO)CCO`, the Potency entry in assay [1], in assay [2], in assay [3] and in assay [4] was “inactive” each time.
Turning to `CCCCOC(=O)c1ccccc1C(=O)OCC(CC)CCCC` (stereo unspecified), the Potency result in assay [1], in assay [2], in assay [3] and in assay [4] was “inactive” in each case.
Turning to `COc1cc(C)c(Cc2cnc(N)nc2N)cc1OC`, the Potency entry in assay [1], in assay [2], in assay [3] and in assay [4] was “inactive” throughout.
In the case of `O=C(CCCN1CCC(O)(c2ccc(Br)cc2)CC1)c1ccc(F)cc1`, the Potency entry in assay [1], in assay [2], in assay [3] and in assay [4] was “inactive” in each case.
Take `C[Si](O[Si](C)(C)C)O[Si](C)(C)C`: the Potency result in assay [1], in assay [2], in assay [3] and in assay [4] was “inactive” throughout.
For the compound `Nc1ccn([C@H]2CS[C@@H](CO)O2)c(=O)n1`, the Potency result in assay [1], in assay [2], in assay [3] and in assay [4] was “inactive” in each case.
With `O=C1c2ccccc2C(=O)C1c1ccc2cc(S(=O)(=O)O)cc(S(=O)(=O)O)c2n1`, the Potency result in assay [1], in assay [2], in assay [3] and in assay [4] was “inactive” each time.
For `Nc1cc(S(=O)(=O)O)ccc1S(=O)(=O)O`, the Potency result in assay [1], in assay [2], in assay [3] and in assay [4] was “inactive” in each case.
Turning to `Cn1c(=O)c2[nH]cnc2n(C)c1=O`, the Potency result in assay [1], in assay [2], in assay [3] and in assay [4] was “inactive” each time.
Turning to `CC1(C)S[C@@H]2[C@H](NC(=O)Cc3ccccc3)C(=O)N2[C@H]1C(=O)O` (tested in a mixture with another compound), the Potency entry in assay [1], in assay [2], in assay [3] and in assay [4] was “inactive” in each case.
For `CCOC(=O)c1c(C)n(C)c2ccc(O)cc12`, the Potency result in assay [1], in assay [2], in assay [3] and in assay [4] was “inactive” each time.
On to `CCOC(=O)CCC(C)=O`, for which the Potency result in assay [1], in assay [2], in assay [3] and in assay [4] was “inactive” in each case.
In the case of `CCCCC(CC)COCCC#N` (stereo unspecified), the Potency entry in assay [1], in assay [2], in assay [3] and in assay [4] was “inactive” throughout.
Turning to `CCCCCC#CC(=O)OC`, the Potency entry in assay [1], in assay [2], in assay [3] and in assay [4] was “inactive” throughout.
For `O=C(O)C[C@H](NC(=O)OCc1ccccc1)C(=O)O`, the Potency result in assay [1], in assay [2], in assay [3] and in assay [4] was “inactive” in each case.
`COc1ccc2[nH]cc(CCNC(C)=O)c2c1`: the Potency entry in assay [1], in assay [2], in assay [3] and in assay [4] was “inactive” throughout.
As to `SCCOCCOCCS`, the Potency result in assay [1], in assay [2], in assay [3] and in assay [4] was “inactive” each time.
Turning to `O=C(O)c1cccc(C(=O)O)c1`, the Potency result in assay [1], in assay [2], in assay [3] and in assay [4] was “inactive” in each case.
For `CC/C=C\CCOC(=O)CCCCC`, the Potency entry in assay [1], in assay [2], in assay [3] and in assay [4] was “inactive” throughout.
For `Oc1cccc2[nH]ccc12`, the Potency result in assay [1], in assay [2], in assay [3] and in assay [4] was “inactive” throughout.
On to `CCN(Cc1cccc(S(=O)(=O)O)c1)c1ccc(C(=C2C=CC(=[N+](CC)Cc3cccc(S(=O)(=O)O)c3)C=C2)c2ccccc2S(=O)(=O)[O-])cc1`, for which the Potency result in assay [1], in assay [2], in assay [3] and in assay [4] was “inactive” throughout.
Regarding `CN(C)c1cccc(O)c1`, the Potency entry in assay [1], in assay [2], in assay [3] and in assay [4] was “inactive” in each case.
`Cc1cc(C)c(C)c(C)c1`: the Potency entry in assay [1], in assay [2], in assay [3] and in assay [4] was “inactive” throughout.
`O=C1OC2(c3ccccc31)c1cc(I)c(O)c(I)c1Oc1c2cc(I)c(O)c1I`: the Potency in assay [1] was 36 µM (active) and inactive; in assay [2] it was 40.4 µM (active) and inactive. Besides, the Potency entry in assay [3] and in assay [4] was “inactive” each time.
As to `O=C(O)c1cc(N=Nc2ccc(S(=O)(=O)Nc3ccccn3)cc2)ccc1O`, the Potency result in assay [1], in assay [2], in assay [3] and in assay [4] was “inactive” in each case.
Regarding `CCCCCCCCCCOC(C)=O`, the Potency result in assay [1], in assay [2], in assay [3] and in assay [4] was “inactive” in each case.
As to `Cc1c(-c2cccnc2)c2ccccc2n1CCCCC(=O)O`, the Potency entry in assay [1], in assay [2], in assay [3] and in assay [4] was “inactive” in each case.
Take `Cc1c(C(=O)c2c[nH]n(C)c2=O)ccc(S(C)(=O)=O)c1C1=NOCC1`: the Potency result in assay [1], in assay [2], in assay [3] and in assay [4] was “inactive” each time.
As to `Cc1cc(C)c(C(=O)O)c(C)c1`, the Potency result in assay [1], in assay [2], in assay [3] and in assay [4] was “inactive” in each case.
On to `O=CNNC=O`, for which the Potency entry in assay [1], in assay [2], in assay [3] and in assay [4] was “inactive” throughout.
In the case of `CSc1ccc2c(c1)N(CCC1CCCCN1C)c1ccccc1S2` (stereo unspecified), the Potency in assay [1] is 70.7 µM (active); in assay [2], 79.3 µM (active) and inactive; in assay [3], 31.6 µM (active). In addition, in assay [4], the Potency result is “inactive”.
Turning to `CCCCCCCOC(=O)c1ccc(O)cc1`, the Potency entry in assay [1], in assay [2], in assay [3] and in assay [4] was “inactive” each time.
As for `O=C(O)CCCCCCCCC(=O)O`, the Potency result in assay [1], in assay [2], in assay [3] and in assay [4] was “inactive” in each case.
With `CCCCCCCCCCO[C@@H]1O[C@H](CO)[C@@H](O)[C@H](O)[C@H]1O`, the Potency entry in assay [1], in assay [2], in assay [3] and in assay [4] was “inactive” throughout.
Regarding `O=C(O)CCCCCCC(=O)O`, the Potency entry in assay [1], in assay [2], in assay [3] and in assay [4] was “inactive” each time.
Regarding `c1ccsc1`, the Potency result in assay [1], in assay [2], in assay [3] and in assay [4] was “inactive” throughout.
For the compound `FC(F)(F)c1ccccc1`, the Potency result in assay [1], in assay [2], in assay [3] and in assay [4] was “inactive” each time.
As to `CC(CCC(=O)O)C(=O)O` (stereo unspecified), the Potency entry in assay [1], in assay [2], in assay [3] and in assay [4] was “inactive” throughout.

Values taken from PubChem BioAssay (Tox21).
